Test results from PubChem BioAssay (EPA / NIEHS).
Records with an inconclusive call do not appear. Calls of active or inactive are those of the source. How the source made its calls, unless noted: active means hit-call score of the fitted dose curve at least 0.9, where 1 is the maximum; inactive means score below 0.9.

Tests used:
[1] = target: Bile acid receptor (Homo sapiens) (UniProt Q96RI1); assay: ATG_FXR_TRANS: Attagene TRANS-FACTORIAL HepG2 Assay for Farnesoid X Receptor (FXR) (AID 2282979; active means hit-call score of the fitted dose curve at least 0.9, where 1 is the maximum;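 further: hits raise reporter mRNA above DMSO so AC50 marks FXR activation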); settings: HepG2 Attagene TRANS FXR-GAL4 reporter transcription
Chain of Bile acid receptor (Homo sapiens) (Q96RI1 whole entry, looked up, the tested form may be a part): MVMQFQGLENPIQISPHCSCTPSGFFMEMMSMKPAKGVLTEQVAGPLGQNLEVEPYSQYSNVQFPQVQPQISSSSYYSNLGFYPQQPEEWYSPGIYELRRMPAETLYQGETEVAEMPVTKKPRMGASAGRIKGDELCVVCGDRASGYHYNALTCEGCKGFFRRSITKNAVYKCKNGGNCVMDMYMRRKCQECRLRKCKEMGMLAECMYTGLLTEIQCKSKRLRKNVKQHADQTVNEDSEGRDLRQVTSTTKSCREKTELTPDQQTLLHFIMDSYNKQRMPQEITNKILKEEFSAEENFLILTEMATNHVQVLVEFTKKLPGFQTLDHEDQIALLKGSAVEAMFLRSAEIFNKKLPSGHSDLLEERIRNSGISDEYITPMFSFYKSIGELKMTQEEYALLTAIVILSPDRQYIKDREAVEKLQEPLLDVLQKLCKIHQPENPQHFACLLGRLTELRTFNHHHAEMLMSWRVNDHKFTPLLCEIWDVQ
Method in brief: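 Transient transfection of HepG2 with multiplexed GAL4-UAS reporter units; exogenous FXR-GAL4 chimera. Dose 24 h → TriZol RNA → oligo(dT) RT → PCR, 6-FAM primer extension, HpaI cut → CE. Gain vs DMSO.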

[2] = target: Oxysterols receptor LXR-alpha (Homo sapiens) (UniProt Q13133); assay: ATG_LXRa_TRANS: Attagene TRANS-FACTORIAL HepG2 Assay for human Liver X Receptor alpha (LXRa) (AID 2282980; active means hit-call score of the fitted dose curve at least 0.9, where 1 is the maximum); settings: HepG2 Attagene TRANS reporter, LXRa transactivation
Chain of Oxysterols receptor LXR-alpha (Homo sapiens) (Q13133 whole entry, looked up, the tested form may be a part): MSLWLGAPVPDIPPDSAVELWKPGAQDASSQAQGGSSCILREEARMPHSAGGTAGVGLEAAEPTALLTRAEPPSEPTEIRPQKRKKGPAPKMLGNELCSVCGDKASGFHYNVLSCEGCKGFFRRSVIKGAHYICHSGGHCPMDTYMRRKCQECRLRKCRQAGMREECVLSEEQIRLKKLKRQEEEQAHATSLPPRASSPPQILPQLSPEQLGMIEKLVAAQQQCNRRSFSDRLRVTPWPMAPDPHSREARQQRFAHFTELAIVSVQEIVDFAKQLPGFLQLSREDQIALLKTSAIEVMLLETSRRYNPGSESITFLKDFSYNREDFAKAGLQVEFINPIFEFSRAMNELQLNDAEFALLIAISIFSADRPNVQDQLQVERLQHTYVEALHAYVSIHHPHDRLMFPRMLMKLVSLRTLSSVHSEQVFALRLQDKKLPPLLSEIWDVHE
Method in brief: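 Transfect HepG2 with GAL4-UAS multiplex reporter constructs (TRANS format, chimeric receptor-GAL4); treat 24 h; extract RNA, reverse-transcribe, PCR-amplify, FAM-label, HpaI-digest; resolve fragments by capillary electrophoresis. Upward response vs DMSO.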

[3] = target: Oxysterols receptor LXR-beta (Homo sapiens) (UniProt P55055); assay: ATG_LXRb_TRANS: Attagene TRANS-FACTORIAL HepG2 Assay for human Liver X Receptor beta (LXRb) (AID 2282981; active means hit-call score of the fitted dose curve at least 0.9, where 1 is the maximum); settings: HepG2 Attagene TRANS GAL4-LXRb reporter, mRNA
Chain of Oxysterols receptor LXR-beta (Homo sapiens) (P55055 whole entry, looked up, the tested form may be a part): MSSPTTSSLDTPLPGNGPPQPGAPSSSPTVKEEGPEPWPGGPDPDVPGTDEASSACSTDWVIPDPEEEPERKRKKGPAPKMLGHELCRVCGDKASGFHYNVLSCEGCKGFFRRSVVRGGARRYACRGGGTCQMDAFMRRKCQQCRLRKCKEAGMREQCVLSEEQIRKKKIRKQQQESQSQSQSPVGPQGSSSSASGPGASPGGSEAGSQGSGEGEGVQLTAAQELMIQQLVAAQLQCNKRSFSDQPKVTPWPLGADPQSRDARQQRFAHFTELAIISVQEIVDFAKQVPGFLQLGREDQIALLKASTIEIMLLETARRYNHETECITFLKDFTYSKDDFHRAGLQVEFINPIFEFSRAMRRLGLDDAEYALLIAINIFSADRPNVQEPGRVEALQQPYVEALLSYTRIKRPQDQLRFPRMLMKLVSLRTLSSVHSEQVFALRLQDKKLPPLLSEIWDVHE
Method in brief: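 Measures induction of a Gal4-driven reporter transcript in HepG2 cells expressing an exogenous LXRb-Gal4 fusion. Cells are exposed to compound for 24 h before RNA isolation and RT-PCR with capillary electrophoresis detection.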

[4] = ATG_M_06_TRANS: Attagene TRANS-FACTORIAL HepG2 Assay for M06 Transcription Factor (Internal Marker) (AID 2282983; active means hit-call score of the fitted dose curve at least 0.9, where 1 is the maximum;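 on AC50: potency for rise in reporter mRNA above DMSO baseline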); settings: HepG2 Attagene TRANS M06 internal marker reporter
Method in brief: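 Background control endpoint: reporter mRNA from transiently transfected HepG2 after 24 h dosing, detected by RT-PCR with capillary electrophoresis fluorescence. Analysed for gain versus DMSO.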

[5] = ATG_M_32_TRANS: Attagene TRANS-FACTORIAL HepG2 Assay for M32 Transcription Factor (Internal Marker) (AID 2282984; active means hit-call score of the fitted dose curve at least 0.9, where 1 is the maximum;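 further: transcript level of a background control reporter unit measured by RT-PCR and capillary electrophoresis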); settings: HepG2 Attagene TRANS M32 internal marker reporter
Method in brief: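 After 24 h dosing of transfected HepG2 cells, total RNA was reverse-transcribed, reporter sequences PCR-amplified, 6-FAM labelled by primer extension and HpaI-digested before capillary electrophoresis. Signal increase over DMSO was fitted.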

[6] = target: Nuclear receptor subfamily 4 group A member 2 (Homo sapiens) (UniProt P43354); assay: ATG_NURR1_TRANS: Attagene TRANS-FACTORIAL HepG2 Assay for human Nuclear Receptor Related Protein 1 (NURR1) (AID 2282985; active means hit-call score of the fitted dose curve at least 0.9, where 1 is the maximum); settings: HepG2 Attagene TRANS reporter, mRNA readout
Chain of Nuclear receptor subfamily 4 group A member 2 (Homo sapiens) (P43354 whole entry, looked up, the tested form may be a part): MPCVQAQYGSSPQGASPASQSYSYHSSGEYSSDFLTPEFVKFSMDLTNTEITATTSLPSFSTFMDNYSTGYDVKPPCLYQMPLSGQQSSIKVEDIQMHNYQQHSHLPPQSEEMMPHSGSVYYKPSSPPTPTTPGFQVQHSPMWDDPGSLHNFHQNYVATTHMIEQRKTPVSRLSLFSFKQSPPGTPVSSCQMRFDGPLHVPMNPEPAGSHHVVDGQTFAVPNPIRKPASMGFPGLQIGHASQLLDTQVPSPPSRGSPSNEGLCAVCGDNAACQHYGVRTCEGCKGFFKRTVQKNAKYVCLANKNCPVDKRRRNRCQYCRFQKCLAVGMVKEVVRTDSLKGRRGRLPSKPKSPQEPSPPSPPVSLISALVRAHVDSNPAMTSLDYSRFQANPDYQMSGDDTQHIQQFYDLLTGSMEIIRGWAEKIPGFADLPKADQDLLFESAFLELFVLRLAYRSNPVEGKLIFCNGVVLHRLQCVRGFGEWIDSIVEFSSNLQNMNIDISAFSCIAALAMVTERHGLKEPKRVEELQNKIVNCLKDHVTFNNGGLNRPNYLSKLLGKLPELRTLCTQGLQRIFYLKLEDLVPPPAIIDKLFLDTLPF
Method in brief: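 Chimeric NR-Gal4 fusion activity measured in HepG2 after 24 h treatment. Reporter transcripts detected by RT-PCR and capillary electrophoresis fluorescence; positive-direction curve fitting against DMSO.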

[7] = target: Transcriptional activator Myb (Homo sapiens) (UniProt P10242); assay: ATG_Myb_CIS: Attagene CIS-FACTORIAL HepG2 Assay for human Myeloblastosis (Myb) Proto-Oncogene Transcription Factor (AID 2282986); settings: HepG2 Attagene CIS-FACTORIAL Myb reporter transcription; actives raise or lower the signal
Chain of Transcriptional activator Myb (Homo sapiens) (P10242 whole entry, looked up): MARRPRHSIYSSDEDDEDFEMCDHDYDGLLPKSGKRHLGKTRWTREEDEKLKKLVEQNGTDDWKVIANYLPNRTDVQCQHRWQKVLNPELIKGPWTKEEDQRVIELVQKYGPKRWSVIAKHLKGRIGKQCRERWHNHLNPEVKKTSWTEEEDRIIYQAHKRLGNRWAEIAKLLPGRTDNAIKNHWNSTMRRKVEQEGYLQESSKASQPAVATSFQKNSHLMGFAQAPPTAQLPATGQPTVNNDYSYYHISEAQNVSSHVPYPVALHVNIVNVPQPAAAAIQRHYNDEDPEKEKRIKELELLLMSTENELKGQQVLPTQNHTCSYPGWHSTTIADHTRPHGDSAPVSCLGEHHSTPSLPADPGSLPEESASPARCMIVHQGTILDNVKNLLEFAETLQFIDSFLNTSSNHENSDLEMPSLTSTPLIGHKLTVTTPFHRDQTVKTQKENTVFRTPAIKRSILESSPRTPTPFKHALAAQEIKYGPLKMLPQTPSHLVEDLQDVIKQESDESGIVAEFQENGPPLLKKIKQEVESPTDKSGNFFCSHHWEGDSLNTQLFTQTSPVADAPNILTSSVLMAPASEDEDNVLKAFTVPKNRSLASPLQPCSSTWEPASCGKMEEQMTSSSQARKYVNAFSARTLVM
Method in brief: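 HepG2 cells were transiently transfected with cis-regulated multiple reporter transcription units reflecting endogenous Myb activity, then exposed to compound for 24 hours. Reporter mRNA was measured by RT-PCR with capillary electrophoresis; bidirectional fitting versus DMSO baseline.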

[8] = target: Nuclear respiratory factor 1 (Homo sapiens) (UniProt Q16656); assay: ATG_NRF1_CIS: Attagene CIS-FACTORIAL HepG2 Assay for human Nuclear Respiratory Factor 1 (NRF1) Orphan Gene (AID 2282987); settings: HepG2 NRF1 cis-element reporter, Attagene multiplex; actives raise or lower the signal
Chain of Nuclear respiratory factor 1 (Homo sapiens) (Q16656 whole entry, looked up): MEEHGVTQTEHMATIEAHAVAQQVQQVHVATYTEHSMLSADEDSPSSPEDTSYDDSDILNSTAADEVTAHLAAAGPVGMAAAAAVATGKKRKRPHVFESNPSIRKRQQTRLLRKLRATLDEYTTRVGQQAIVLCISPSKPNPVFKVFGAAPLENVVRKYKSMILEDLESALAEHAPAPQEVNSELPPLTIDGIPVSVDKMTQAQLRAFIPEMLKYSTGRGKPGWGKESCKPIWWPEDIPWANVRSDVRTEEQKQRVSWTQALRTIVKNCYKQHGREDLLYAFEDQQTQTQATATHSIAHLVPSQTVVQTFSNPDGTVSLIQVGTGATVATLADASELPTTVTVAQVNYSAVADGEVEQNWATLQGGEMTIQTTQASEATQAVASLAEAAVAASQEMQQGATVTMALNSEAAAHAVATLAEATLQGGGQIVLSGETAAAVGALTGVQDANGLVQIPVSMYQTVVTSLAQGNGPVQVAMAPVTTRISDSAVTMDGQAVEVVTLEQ
Method in brief: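 HepG2 cells transiently transfected with multiple reporter transcription units under cis-regulatory promoter control, so endogenous transcription-factor activity is read. After 24 h compound exposure, reporter mRNA quantified by RT-PCR, fluorescent labelling, HpaI digestion and capillary electrophoresis; bidirectional fitting versus DMSO.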

[9] = ATG_NFI_CIS: Attagene CIS-FACTORIAL HepG2 Assay for human Nuclear Factor I (NFI) (AID 2282989); settings: HepG2 cis-regulatory reporter, NFI response element transcription; actives raise or lower the signal
Method in brief: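 After transient transfection of HepG2 with cis-promoter reporter constructs and 24 h dosing, RNA is reverse-transcribed, amplified, 6-FAM end-labelled and HpaI-digested before capillary analysis. Bidirectional curve fitting against DMSO.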

[10] = target: Myc proto-oncogene protein (Homo sapiens) (UniProt P01106); assay: ATG_Myc_CIS: Attagene CIS-FACTORIAL HepG2 Assay for human Myelocytomatosis (Myc) Proto-Oncogene Transcription Factor (AID 2282990); settings: HepG2, Attagene cis-reporter transcription factor activity; actives raise or lower the signal
Chain of Myc proto-oncogene protein (Homo sapiens) (P01106 whole entry, looked up): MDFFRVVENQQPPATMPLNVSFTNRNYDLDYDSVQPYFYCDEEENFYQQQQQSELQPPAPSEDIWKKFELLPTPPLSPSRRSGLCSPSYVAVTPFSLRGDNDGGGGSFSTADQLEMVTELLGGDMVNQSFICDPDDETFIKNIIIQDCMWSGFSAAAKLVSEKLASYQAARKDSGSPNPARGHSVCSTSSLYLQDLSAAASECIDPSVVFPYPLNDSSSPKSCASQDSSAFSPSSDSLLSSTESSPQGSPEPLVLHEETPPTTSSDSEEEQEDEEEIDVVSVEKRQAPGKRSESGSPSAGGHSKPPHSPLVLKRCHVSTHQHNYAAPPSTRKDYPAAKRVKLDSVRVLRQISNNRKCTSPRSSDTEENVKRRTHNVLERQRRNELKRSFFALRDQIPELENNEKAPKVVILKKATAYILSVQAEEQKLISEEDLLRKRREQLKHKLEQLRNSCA
Method in brief: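 HepG2 cells transiently transfected with multiple cis-promoter-driven reporter transcription units, so endogenous TF activity is read. After 24 h compound exposure, reporter mRNA was quantified by RT-PCR, 6-FAM labelling, HpaI digestion and capillary electrophoresis; bidirectional fit versus DMSO.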

[11] = ATG_NF_kB_CIS: Attagene CIS-FACTORIAL HepG2 Assay for human Nuclear Factor Kappa B (NF-kB) (AID 2282991); settings: HepG2 Attagene cis-factorial NF-kB reporter mRNA; actives raise or lower the signal
Method in brief: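 HepG2 cells transiently transfected with multiplexed cis-element reporter units measuring endogenous transcription factor activity; reporter mRNA read 24 h after dosing by RT-PCR, fluorescent labelling, HpaI digestion and capillary electrophoresis. Bidirectional fit against DMSO baseline.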

[12] = ATG_NRF2_ARE_CIS: Attagene CIS-FACTORIAL HepG2 Assay for human Nuclear Factor Erythroid 2 Related Factor 2 (NFR2) response to Antioxidant Response Elements (ARE) (AID 2282992); settings: HepG2 Attagene ARE/NRF2 reporter, transcription factor activity; actives raise or lower the signal
Method in brief: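 Using transiently transfected HepG2 cells exposed for 24 h, reporter mRNA levels were determined by RT-PCR with fluorescent primer extension and capillary electrophoresis, analysed for gain or loss of signal against DMSO.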

[13] = ATG_Oct_MLP_CIS: Attagene CIS-FACTORIAL HepG2 Assay for human Octamer-Binding Transcription Factor (Oct) (AID 2282993); settings: HepG2 Attagene cis-factorial Oct reporter, mRNA; actives raise or lower the signal
Method in brief: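 Cells of the HepG2 line express promoter-controlled reporter sequences whose mRNA levels, after 24 h treatment, are measured by RT-PCR and capillary electrophoresis. Increases and decreases are scored relative to DMSO.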

[14] = target: Cellular tumor antigen p53 (Homo sapiens) (UniProt P04637); assay: ATG_p53_CIS: Attagene CIS-FACTORIAL HepG2 Assay for human p53 Transcription Factor (AID 2282994); settings: HepG2 p53 cis-element reporter, Attagene mRNA; actives raise or lower the signal
Chain of Cellular tumor antigen p53 (Homo sapiens) (P04637 whole entry, looked up, the tested form may be a part): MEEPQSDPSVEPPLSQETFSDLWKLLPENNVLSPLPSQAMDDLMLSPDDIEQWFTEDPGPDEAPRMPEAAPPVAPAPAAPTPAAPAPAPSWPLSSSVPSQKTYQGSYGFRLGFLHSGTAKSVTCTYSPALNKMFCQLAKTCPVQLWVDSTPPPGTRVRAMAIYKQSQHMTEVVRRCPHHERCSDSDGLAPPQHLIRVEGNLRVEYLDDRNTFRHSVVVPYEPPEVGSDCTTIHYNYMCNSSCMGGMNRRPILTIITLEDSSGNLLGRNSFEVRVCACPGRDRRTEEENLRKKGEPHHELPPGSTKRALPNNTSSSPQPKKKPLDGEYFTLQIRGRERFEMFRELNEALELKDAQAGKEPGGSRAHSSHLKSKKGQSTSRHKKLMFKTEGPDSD
Method in brief: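 In HepG2 cells, reporter transcription units under cis-regulatory promoters were transiently introduced. Following 24 h treatment, RNA was processed to labelled, digested cDNA fragments read by capillary electrophoresis; fitting was bidirectional versus DMSO.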

[15] = target: Glucocorticoid receptor (Homo sapiens) (UniProt P04150); assay: ATG_GR_TRANS: Attagene TRANS-FACTORIAL HepG2 Assay for human Glucocorticoid Receptor (GR) (AID 2282978; active means hit-call score of the fitted dose curve at least 0.9, where 1 is the maximum;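 further: activators score as hits since higher reporter transcript over DMSO is fitted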); settings: HepG2 Attagene TRANS GR reporter, mRNA transcription
Chain of Glucocorticoid receptor (Homo sapiens) (P04150 whole entry, looked up, the tested form may be a part): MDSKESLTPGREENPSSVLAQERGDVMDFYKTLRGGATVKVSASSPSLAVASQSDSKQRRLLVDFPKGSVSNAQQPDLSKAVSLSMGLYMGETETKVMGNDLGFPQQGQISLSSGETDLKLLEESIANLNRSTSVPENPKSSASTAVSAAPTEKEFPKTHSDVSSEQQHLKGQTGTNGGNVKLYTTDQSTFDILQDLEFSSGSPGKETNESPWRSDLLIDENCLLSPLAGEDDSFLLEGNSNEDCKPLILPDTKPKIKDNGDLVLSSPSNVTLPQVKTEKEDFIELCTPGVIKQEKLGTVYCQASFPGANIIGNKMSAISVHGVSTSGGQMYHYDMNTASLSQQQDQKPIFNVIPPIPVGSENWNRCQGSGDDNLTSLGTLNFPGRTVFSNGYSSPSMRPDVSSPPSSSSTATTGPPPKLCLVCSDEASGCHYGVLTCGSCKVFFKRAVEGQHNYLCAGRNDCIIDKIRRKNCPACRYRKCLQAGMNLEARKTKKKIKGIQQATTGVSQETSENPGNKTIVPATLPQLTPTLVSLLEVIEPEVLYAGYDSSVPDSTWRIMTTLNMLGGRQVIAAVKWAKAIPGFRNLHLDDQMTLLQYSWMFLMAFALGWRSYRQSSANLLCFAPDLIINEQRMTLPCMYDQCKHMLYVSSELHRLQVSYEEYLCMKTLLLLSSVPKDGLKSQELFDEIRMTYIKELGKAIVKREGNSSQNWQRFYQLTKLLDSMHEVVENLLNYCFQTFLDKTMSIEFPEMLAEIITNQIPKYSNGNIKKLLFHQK
Method in brief: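 HepG2 cells transiently transfected with multiplexed reporter units in which chimeric NR-GAL4 proteins drive GAL4-UAS reporters; 24 h compound exposure. Reporter mRNA measured by RT-PCR, 6-FAM labelling, HpaI digestion and capillary electrophoresis; gain-of-signal fitted versus DMSO.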

[16] = BSK_3C_TissueFactor: BioMAP Diversity Plus: 3C Assay for Tissue Factor Biomarker Activity (AID 2282997); settings: BioMAP 3C HUVEC, tissue factor biomarker readout; actives raise or lower the signal
Method in brief: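 After a 24 h chemical exposure of primary human umbilical vein endothelial cells, Tissue Factor levels were quantified by ELISA.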

[17] = BSK_3C_uPAR: BioMAP Diversity Plus: 3C Assay for Urokinase-type plasminogen activator receptor (uPAR) Biomarker Activity (AID 2282998); settings: BioMAP 3C HUVEC, uPAR biomarker ELISA; actives raise or lower the signal
Method in brief: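 Endothelial primary cells of human umbilical vein origin received test chemical; 24 h later uPAR was assayed by ELISA. Fitting was bidirectional, DMSO as negative control.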

[18] = BSK_3C_VCAM1: BioMAP Diversity Plus: 3C Assay for Vascular cell adhesion molecule 1 (VCAM1) Biomarker Activity (AID 2282999); settings: BioMAP 3C HUVEC, VCAM1 ELISA, cytokine-stimulated; actives raise or lower the signal
Method in brief: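 Vascular primary endothelium (human umbilical vein) was exposed to chemicals and assayed 24 h later. VCAM-1 levels came from ELISA, with DMSO serving as baseline for bidirectional fitting.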

[19] = target: Hepatocyte nuclear factor 4-alpha (Homo sapiens) (UniProt P41235); assay: ATG_HNF4a_TRANS: Attagene TRANS-FACTORIAL HepG2 Assay for human Hepatocyte Nuclear Factor 4 alpha (HNF4a) (AID 2282982; active means hit-call score of the fitted dose curve at least 0.9, where 1 is the maximum); settings: HepG2 HNF4a transactivation reporter, mRNA readout
Method in brief: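 In this trans-factorial format, a chimeric HNF4a-GAL4 fusion drives a GAL4-UAS reporter in transfected HepG2 liver cells. After 24 h treatment, reporter mRNA induction is measured by RT-PCR with capillary electrophoresis, relative to DMSO.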

Measured: AC50

CC(=O)c1ccc(-c2ccccc2)cc1
inactive: [1] | [2] | [3] | [4] | [5] | [6] | [7] | [8] | [9] | [10] | [11] | [12] | [13] | [14]

CC(Cl)(Cl)C(=O)O
inactive: [15] | [4] | [5] | [6] | [7] | [8] | [9] | [10] | [12] | [13] | [16] | [17] | [18]

CCOP(=S)(OCC)SCSCC
active: [12] 73 µM
inactive: [15] | [1] | [4] | [6] | [7] | [8] | [9] | [10] | [11] | [13] | [16] | [18]

CC(Cl)CN(C)C (configuration not stated)
inactive: [15] | [2] | [4] | [5] | [7] | [8] | [9] | [10] | [11] | [13] | [14] | [16] | [18]

Cc1cc(C)c(C(=O)P(=O)(c2ccccc2)c2ccccc2)c(C)c1
inactive: [15] | [1] | [8] | [11] | [13] | [14]
active: [4] 173 µM | [7] 62.4 µM | [9] 55.2 µM | [10] 49.1 µM

N#Cc1ccc(O)cc1
inactive: [15] | [1] | [19] | [4] | [5] | [6] | [7] | [8] | [9] | [10] | [11] | [12] | [13] | [14]

CCCCOCCOP(=O)(OCCOCCCC)OCCOCCCC
inactive: [15] | [2] | [3] | [19] | [4] | [5] | [6] | [7] | [8] | [9] | [10] | [11] | [13] | [14] | [16] | [18]

CC(C)(C)c1ccc(O)cc1
active: [13] 166 µM | [14] 170 µM
inactive: [1] | [2] | [4] | [5] | [7] | [10] | [16] | [18]

N#Cc1cc([N+](=O)[O-])ccc1N
inactive: [15] | [1] | [3] | [4] | [5] | [6] | [7] | [8] | [9] | [10] | [11] | [13] | [14] | [18]
active: [12] 27.2 µM | [16] 0.706 µM

COP(N)(=S)OC
inactive: [15] | [5] | [7] | [8] | [9] | [10] | [11] | [12] | [13] | [14] | [16] | [17] | [18]
